The text below walks through data of PubChem BioAssay (Tox21).

For assay [1], the target named is Acetylcholinesterase (Homo sapiens) (UniProt P22303). Description: Acetylcholinesterase (AChE) small molecule antagonists: colormetric cell-based qHTS assay (AID 1347395). Note: nearly all actives have a fitted effect of over 30% in size. Note: potency is the fitted concentration of half-maximal effect. In short, it runs like this:
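Cells (SH-SY5Y, 2,000 per well) are seeded and left overnight at 37 C. Compound is added for 30 min, then DTNB and acetylthiocholine for a further 90 min at 37 C before absorbance-based thiocholine detection.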

The target is the same in assay [2]. As to the kind of experiment: Acetylcholinesterase (AChE) small molecule antagonists: enzyme-based qHTS assay (AID 1347397). Note: nearly all actives have a fitted effect of over 55% in size. Note: potency is the fitted concentration of half-maximal effect. The conditions noted are these: Potency: AChE enzyme activity inhibition; outcome: AChE enzyme activity inhibition. In short, it runs like this: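 Recombinant human AChE, dispensed at 50 mU/mL, was preincubated with Tox21 10K compounds or DMSO vehicle for 30 min at room temperature. DTNB plus acetylthiocholine was then added, and thiocholine was measured colorimetrically after a further 10 min.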
For orientation: In qHTS, concentration-response curves come from the screen itself.

The target is the same in assay [3]. Description: Acetylcholinesterase (AChE) small molecule antagonists: fluorescence cell-based qHTS assay (AID 1347398). Note: nearly all actives have a fitted effect of over 50% in size. Note: potency is the fitted concentration of half-maximal effect. The conditions noted are these: Potency: AChE activity; outcome: AChE activity. In short, it runs like this: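 Human SH-SY5Y cells were plated overnight at 37 C, exposed to compound for 30 min at 37 C, 5% CO2, then given acetylthiocholine plus Thiolite Green for 40 min at room temperature; thiocholine fluorescence (Ex/Em 490/520 nm) reports endogenous AChE activity.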

The target is the same in assay [4]. Description: Acetylcholinesterase (AChE) small molecule antagonists: enzyme-based qHTS assay with human liver microsomes (AID 1347399). Note: nearly all actives have a fitted effect of over 60% in size. The settings on record: Potency: qHTS inhibition; outcome: qHTS inhibition. In short, it runs like this:
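Recombinant human AChE (50 mU/mL in the enzyme mix) and human liver microsomes (0.25 mg/mL final) were preincubated with compound and NADPH (0.25 mg/mL final) for 30 min at 37 C. Acetylthiocholine/DTNB was then added; thiocholine was read colorimetrically after 10 min at room temperature.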

The structures appear in SMILES notation. Values without a mark were called inactive. Inconclusive results are not listed. The source made the active and inactive calls. Calls come from the whole dose curve.
% is set by controls: 0 for no effect and ±100 for the full control effect.

Chain of Acetylcholinesterase (Homo sapiens) (P22303 whole entry, looked up): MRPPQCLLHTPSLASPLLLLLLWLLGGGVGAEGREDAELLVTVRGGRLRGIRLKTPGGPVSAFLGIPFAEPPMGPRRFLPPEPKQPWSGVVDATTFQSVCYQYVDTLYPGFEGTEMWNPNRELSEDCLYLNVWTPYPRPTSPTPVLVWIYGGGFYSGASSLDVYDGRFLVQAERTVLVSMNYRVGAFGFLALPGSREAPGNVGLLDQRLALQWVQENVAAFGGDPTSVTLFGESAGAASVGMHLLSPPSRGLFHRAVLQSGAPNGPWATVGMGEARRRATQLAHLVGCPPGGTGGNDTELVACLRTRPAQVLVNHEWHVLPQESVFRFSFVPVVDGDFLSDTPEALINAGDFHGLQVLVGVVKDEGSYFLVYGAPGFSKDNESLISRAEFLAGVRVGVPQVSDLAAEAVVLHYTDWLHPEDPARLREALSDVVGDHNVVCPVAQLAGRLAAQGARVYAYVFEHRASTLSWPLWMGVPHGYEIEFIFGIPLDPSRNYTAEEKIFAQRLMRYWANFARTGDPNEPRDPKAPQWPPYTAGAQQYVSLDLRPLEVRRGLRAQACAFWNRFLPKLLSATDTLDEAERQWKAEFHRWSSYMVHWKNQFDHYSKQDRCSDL

As for `CCN1CCCC1CN` (stereo not given), the Potency result in assay [1], in assay [2], in assay [3] and in assay [4] was “inactive” each time.

On to `C1N2CN3CN1CN(C2)C3`, for which the Potency entry in assay [1], in assay [2], in assay [3] and in assay [4] was “inactive” throughout.

Consider `COC(OC)OC`, for which the Potency result in assay [1], in assay [2], in assay [3] and in assay [4] was “inactive” in each case.

In the case of `CN=C(N)NC(=O)Nc1c(C)cccc1C`, the Potency result in assay [1], in assay [2], in assay [3] and in assay [4] was “inactive” throughout.

On to `CC1(C)CC(=O)CC(C)(C)N1`, for which the Potency entry in assay [1], in assay [2], in assay [3] and in assay [4] was “inactive” each time.

Turning to `Cc1nc2sccn2c(=O)c1CCN1CCC(=C(c2ccc(F)cc2)c2ccc(F)cc2)CC1`, the Potency in assay [1] is 30.9 µM (active); in assay [2], 38.9 µM (active); in assay [3], 15.5 µM (active). Also, the Potency entry in assay [4] is “inactive”.

Turning to `CCCCC(CC)CN=C(N)NC(N)=NCCCCCCN=C(N)NC(N)=NCC(CC)CCCC` (stereo not given), the Potency result in assay [1] and in assay [4] was “inactive” each time. The Potency in assay [2] is 17.4 µM (active); in assay [3] it was 13.8 µM (active).

`O=C(O)c1cccc(C[C@@H]2COc3ccc(OCc4nc5cc(F)ccc5s4)cc3[C@@H]2O)c1`: the Potency entry in assay [1], in assay [2], in assay [3] and in assay [4] was “inactive” each time.

With `CCCN(C1CCN(C(=O)C2CCNCC2)CC1)[C@@H]1CCc2ccc(OC)cc2C1`, the Potency entry in assay [1], in assay [2], in assay [3] and in assay [4] was “inactive” each time.

In the case of `CCC(=O)/C=C/C1C(C)=CCCC1(C)C` (stereo not given), the Potency entry in assay [1], in assay [2], in assay [3] and in assay [4] was “inactive” in each case.

With `COC(Cc1ccccc1)OC`, the Potency result in assay [1], in assay [2], in assay [3] and in assay [4] was “inactive” in each case.

For `CC1=C(Br)C(=O)C(Br)=C/C1=C(/c1ccccc1S(=O)(=O)O)c1cc(Br)c(O)c(Br)c1C`, the Potency result in assay [1], in assay [2], in assay [3] and in assay [4] was “inactive” each time.

Take `C=C(C)CC(C)(C)C`: the Potency result in assay [1], in assay [2], in assay [3] and in assay [4] was “inactive” throughout.

For `CCCCCCCO`, the Potency result in assay [1], in assay [2], in assay [3] and in assay [4] was “inactive” throughout.

In the case of `CCCCCCc1ccc(O)cc1O`, the Potency result in assay [1], in assay [2], in assay [3] and in assay [4] was “inactive” throughout.

Take `CO[C@@]1(NC(=O)Cc2cccs2)C(=O)N2C(C(=O)O)=C(COC(N)=O)CS[C@@H]21`: the Potency result in assay [1], in assay [2], in assay [3] and in assay [4] was “inactive” each time.

For `C[C@@H]1C[C@H]2[C@@H]3CCC4=CC(=O)C=C[C@]4(C)[C@@]3(F)[C@@H](O)C[C@]2(C)[C@H]1C(=O)CO`, the Potency result in assay [1], in assay [2], in assay [3] and in assay [4] was “inactive” throughout.

Take `CC(C)N(c1ccccc1)C(C)C`: the Potency result in assay [1], in assay [2], in assay [3] and in assay [4] was “inactive” throughout.

In the case of `CC(C)(C)Cl`, the Potency entry in assay [1], in assay [2], in assay [3] and in assay [4] was “inactive” throughout.

On to `COCCc1ccc(OCC2CO2)cc1` (stereo not given), for which the Potency entry in assay [1], in assay [2], in assay [3] and in assay [4] was “inactive” in each case.

For the molecule `O=c1cc[nH]c(=S)[nH]1`, the Potency entry in assay [1], in assay [2], in assay [3] and in assay [4] was “inactive” each time.

Take `CCCCCCCCCCCCCC(=O)OC(C)C`: the Potency result in assay [1], in assay [2], in assay [3] and in assay [4] was “inactive” each time.

For the molecule `Cc1ccc(N)c(S(=O)(=O)O)c1`, the Potency entry in assay [1], in assay [2], in assay [3] and in assay [4] was “inactive” in each case.

As to `CCCCNC(N)=O`, the Potency result in assay [1], in assay [2], in assay [3] and in assay [4] was “inactive” each time.

Regarding `CC(O)COc1ccccc1` (stereo not given), the Potency result in assay [1], in assay [2], in assay [3] and in assay [4] was “inactive” throughout.

Take `O=C(O)c1ccc(S(=O)(=O)O)cc1C(=O)O`: the Potency entry in assay [1], in assay [2], in assay [3] and in assay [4] was “inactive” in each case.

Take `CCc1c(C(=O)O)c(=O)cnn1-c1ccc(Cl)cc1`: the Potency result in assay [1], in assay [2], in assay [3] and in assay [4] was “inactive” throughout.

In the case of `CCCCNCC`, the Potency entry in assay [1], in assay [2], in assay [3] and in assay [4] was “inactive” each time.

With `O=[N+]([O-])c1cc(N(CCO)CCO)ccc1NCCO`, the Potency result in assay [1], in assay [2], in assay [3] and in assay [4] was “inactive” throughout.

In the case of `CCCCN1CCCC[C@H]1C(=O)Nc1c(C)cccc1C`, the Potency entry in assay [1], in assay [2], in assay [3] and in assay [4] was “inactive” throughout.

As for `C=C(C)c1cccc(C(=C)C)c1`, the Potency entry in assay [1], in assay [2], in assay [3] and in assay [4] was “inactive” throughout.

On to `c1ccc(Nc2ccccc2)cc1`, for which the Potency entry in assay [1], in assay [2], in assay [3] and in assay [4] was “inactive” throughout.

In the case of `C=C[C@@]1(C)CC(=O)[C@]2(O)[C@@]3(C)[C@@H](O)CCC(C)(C)[C@@H]3[C@H](O)[C@H](OC(C)=O)[C@@]2(C)O1`, the Potency entry in assay [1], in assay [2], in assay [3] and in assay [4] was “inactive” each time.

As for `CCC(C(=O)OCCN(CC)CC)c1ccccc1` (stereo not given), the Potency result in assay [1], in assay [2], in assay [3] and in assay [4] was “inactive” in each case.

Turning to `NC(=O)NC(=O)Cc1ccccc1`, the Potency result in assay [1], in assay [2], in assay [3] and in assay [4] was “inactive” throughout.

With `C=CC(=O)OCCOC1C2CCC1C1CC=CC12` (stereo not given), the activity, negative = inhibition in assay [1] is 0.351% [at 23.6 µM]. In addition, the activity change, negative = inhibition in assay [2] was 0.411% [at 23.6 µM]; in assay [3], -2.44% [at 23.8 µM]; in assay [4], 0.164% [at 23.6 µM].

Take `CC(=O)Nc1ccc(OC(=O)c2ccccc2OC(C)=O)cc1`: the Potency entry in assay [1], in assay [2], in assay [3] and in assay [4] was “inactive” in each case.

As to `Clc1cccc(-c2cc(Cl)cc(Cl)c2)c1`, the Potency entry in assay [1], in assay [2], in assay [3] and in assay [4] was “inactive” each time.

As to `Cc1cc(N)n(-c2ccccc2)n1`, the Potency result in assay [1], in assay [2], in assay [3] and in assay [4] was “inactive” each time.

As for `Cc1cc(CC(=O)O)n(C)c1C(=O)c1ccc(Cl)cc1`, the Potency result in assay [1], in assay [2], in assay [3] and in assay [4] was “inactive” throughout.

As to `CN(C)N=Nc1ccccc1`, the Potency entry in assay [1], in assay [2], in assay [3] and in assay [4] was “inactive” in each case.

Take `CC/C=C\CCOC(=O)c1ccccc1O`: the Potency result in assay [1], in assay [2], in assay [3] and in assay [4] was “inactive” each time.

With `NS(=O)(=O)c1cc2c(cc1Cl)NC=NS2(=O)=O`, the Potency entry in assay [1], in assay [2], in assay [3] and in assay [4] was “inactive” throughout.

In the case of `CC(=O)OCCCc1ccccc1`, the Potency result in assay [1], in assay [2], in assay [3] and in assay [4] was “inactive” each time.

As for `COC1=CC(=O)C[C@@H](C)[C@]12Oc1c(Cl)c(OC)cc(OC)c1C2=O`, the Potency entry in assay [1], in assay [2], in assay [3] and in assay [4] was “inactive” throughout.

For the molecule `CC(C)NCC(O)c1cc(O)cc(O)c1` (stereo not given), the Potency entry in assay [1], in assay [2], in assay [3] and in assay [4] was “inactive” in each case.

Regarding `CCc1ccc(CC)cc1`, the Potency entry in assay [1], in assay [2], in assay [3] and in assay [4] was “inactive” each time.

As to `CN(C)CCCN`, the Potency result in assay [1], in assay [2], in assay [3] and in assay [4] was “inactive” each time.

As for `CC(=O)CCC(=O)O`, the Potency result in assay [1], in assay [2], in assay [3] and in assay [4] was “inactive” in each case.

Take `CCN(CC)c1ccc(N=Nc2ccccc2)cc1`: the Potency entry in assay [1], in assay [2], in assay [3] and in assay [4] was “inactive” in each case.

For `CSc1ccc(/C=C2/C(C)=C(CC(=O)O)c3cc(F)ccc32)cc1`, the Potency entry in assay [1], in assay [2], in assay [3] and in assay [4] was “inactive” in each case.

For `CC(C)OC(=O)C(C)(C)Oc1ccc(C(=O)c2ccc(Cl)cc2)cc1`, the Potency entry in assay [1], in assay [2], in assay [3] and in assay [4] was “inactive” each time.

On to `COC(C)(OC)OC`, for which the Potency result in assay [1], in assay [2], in assay [3] and in assay [4] was “inactive” each time.

Take `CCCCCCCCC(CCCCCC)C(=O)O` (stereo not given): the Potency result in assay [1], in assay [2], in assay [3] and in assay [4] was “inactive” in each case.

On to `CCOC(=O)Cn1cccc1-c1nc(-c2ccc(OC)cc2)c(-c2ccc(OC)cc2)s1`, for which the Potency result in assay [1], in assay [2], in assay [3] and in assay [4] was “inactive” throughout.

As for `O=C1C=CC(=O)O1`, the Potency entry in assay [1], in assay [2], in assay [3] and in assay [4] was “inactive” throughout.

Consider `O=S(=O)(O)CO`, for which the Potency entry in assay [1], in assay [2], in assay [3] and in assay [4] was “inactive” in each case.

Consider `O=CCc1ccccc1`, for which the Potency result in assay [1], in assay [2], in assay [3] and in assay [4] was “inactive” in each case.

Turning to `Cc1cccc(C)c1OCC(C)N` (stereo not given), the molecule was classed as inactive in assay [1], in assay [2], in assay [3] and in assay [4].

Take `O=C(Oc1ccccc1)c1ccccc1O`: the Potency entry in assay [1], in assay [2], in assay [3] and in assay [4] was “inactive” in each case.
